Several values for one entry are separate records, joined by “and”; a condition that tells them apart may be missing. Equal values may be shown once. Activity calls are given as the source filed them.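 Rule for the calls, unless noted: active = inhibition at or above 50% relative to wild type and mutant plate controls; inactive = inhibition below 50%.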
Columns and labels:
[1] = inhibitors of TNFa-induced NFkB p65 translocation, primary screen, imaging, HUVEC, MLSMR starter and 10KST1 sets (AID 438;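 active = inhibition above 20% together with a positive visual image hit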;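 note: compound added about 3h40 before a 20 min TNFalpha stimulation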;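 for inhibition: signal is the nuclear over cytoplasmic p65 intensity ratio per well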); conditions: HUVEC TNFa-induced p65 nuclear translocation; cell count: measured here: nuclei count (cytotoxicity indicator), at 2.08 µM; inhibition: at 2 µM, stronger effect = higher value, 0% TNFa-plus-vehicle, 100% no-TNFa wells
[2] = reduction of polyQ htt aggregates in cells – imaging, exon1htt(103Q)mCFP cells, high-content imaging, primary screen (AID 483;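 active = visual image review flags a hit and inhibition of aggregation exceeds 20%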;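 note: compound exposure lasted 3 days before fixation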;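 for nuclei count: percent of the per-plate median nuclei count of sample wells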); conditions: exon1htt(103Q)mCFP cell line, aggregate imaging, at 2 µM; inhibition of aggregation: stronger effect = higher value; nuclei count: measured here: cell count, toxicity
[3] = endothelial E-selectin expression blockers – imaging, HUVEC, immunofluorescence, MLSMR starter and 10KST1 sets, primary screen (AID 487;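 active = visually confirmed hit in the image check and inhibition above 20%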;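 for inhibition: signal is fraction of cell area covered by stained E-selectin grains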;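 for nuclei count: 100% = median nuclei count of all wells on the same plate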); conditions: HUVEC TNFalpha-induced E-selectin immunofluorescence imaging, at 2 µM; inhibition: stronger effect = higher value; nuclei count: measured here: cell number, toxicity
[4] = Primary imaging screen for DUSP6 inhibitors that restore phospho-Erk in transfected HeLa cells, chemical complementation (AID 609;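 active = compounds giving at least 50% inhibition in the cell-based MKP-3 phosphatase rescue imaging test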;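 for inhibition: phospho-Erk level distribution per well compared with pooled transfected vehicle control wells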); conditions: HeLa MKP-3 transfected, phospho-Erk imaging KS statistic, at 10 µM, cells stimulated with TPA for 15 min
[5] = target: Dual specificity protein phosphatase 6 (Homo sapiens) (UniProt Q16828); test: as above; conditions: HeLa MKP-3 transfected, phospho-Erk imaging KS statistic; at 10 µM; stronger effect = higher value; cells stimulated with TPA for 15 min
Dual specificity protein phosphatase 6 (Homo sapiens), sequence (Q16828 whole entry, looked up): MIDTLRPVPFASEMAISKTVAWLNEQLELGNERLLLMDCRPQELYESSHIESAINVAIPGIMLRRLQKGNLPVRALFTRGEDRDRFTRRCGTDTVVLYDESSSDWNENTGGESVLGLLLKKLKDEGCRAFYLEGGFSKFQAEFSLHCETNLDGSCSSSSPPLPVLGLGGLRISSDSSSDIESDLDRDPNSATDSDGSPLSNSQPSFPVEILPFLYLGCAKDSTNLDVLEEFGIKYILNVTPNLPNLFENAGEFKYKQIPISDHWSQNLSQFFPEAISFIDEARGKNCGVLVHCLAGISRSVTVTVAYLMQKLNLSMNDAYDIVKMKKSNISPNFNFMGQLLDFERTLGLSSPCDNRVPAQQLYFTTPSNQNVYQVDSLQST

[6] = target: Voltage-gated potassium channel subunit beta-2 (Rattus norvegicus) (UniProt P62483); test: inhibitors of rat Kvbeta2 reductase activity – biochemical, NADPH fluorescence, primary screen (AID 622;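 active = fluorescence slope higher than the sample average by over 3 SD, cut at about -0.22 in these data, passing the limit was not always enough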;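 note: slope of raw intensity against log time taken from 70 to 1610 s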); conditions: recombinant KvBeta, 4-cyanobenzaldehyde reduction, at 10 µM, stronger effect = higher value
Voltage-gated potassium channel subunit beta-2 (Rattus norvegicus), sequence (P62483 whole entry, looked up): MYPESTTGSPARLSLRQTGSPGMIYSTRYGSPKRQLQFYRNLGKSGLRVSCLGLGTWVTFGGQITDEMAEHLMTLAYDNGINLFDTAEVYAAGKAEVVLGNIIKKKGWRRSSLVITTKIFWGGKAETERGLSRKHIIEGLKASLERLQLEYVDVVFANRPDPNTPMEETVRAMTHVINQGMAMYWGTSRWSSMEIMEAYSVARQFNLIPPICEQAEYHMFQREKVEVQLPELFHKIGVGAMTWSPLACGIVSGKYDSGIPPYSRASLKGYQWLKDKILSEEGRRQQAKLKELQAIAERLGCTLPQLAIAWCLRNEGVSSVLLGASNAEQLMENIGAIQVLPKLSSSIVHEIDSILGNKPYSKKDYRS

[7] = target: Voltage-gated potassium channel subunit beta-2 (Rattus norvegicus) (UniProt P62483); test: enhancers of rat Kvbeta2 NADPH turnover – biochemical, NADPH fluorescence, primary screen (AID 623;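 active = NADPH fluorescence slope more negative than the mean of all samples by about 3 SD, 99.7% confidence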;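 note: fluorescence intensity change per second fitted from 20 to 320 s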); conditions: Recombinant KvBeta, NADPH fluorescence decrease slope, 10 min; at 10 µM; stronger effect = lower value
[8] = inhibitors of larval lipid processing in zebrafish, primary screen, whole organism, PED6 fluorescence, gall bladder and intestine (AID 686;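 active = a full or partial loss of lipid-probe fluorescence in the fish gall bladder, intestine or both, judged by eye; inactive = no fluorescence loss, or compound toxic to the fish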;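 note: larvae 5 to 7 days old with five fish per well; signal comes from phospholipase A2 cleavage of quenched PED6 carried via bile; overnight exposure to compound and PED6 before scoring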); conditions: Zebrafish larvae PED6 lipid processing, fluorescence scoring; screened at 20 µM (by protocol)
[9] = loss of swimming-algae plug formation – whole organism, Chlamydomonas reinhardtii, WT vs cilia-less mutant, absorbance, 96-well, primary screen (AID 463189); conditions: Chlamydomonas reinhardtii gravitaxis, OD600 absorbance, 2 days; at 10 µM; stronger effect = higher value;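 note: 0% = wild type cc124 cells in DMSO and 100% = ciliumless bld1 mutant cells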
[10] = blockers of RIG-like receptor reporter activation – cell-based, Sendai virus stimulus, luciferase, 10K MLSCN set, TLR/RLR signaling modifier project, primary screen (AID 602276;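 active = inhibition at or above 50% at 10 µM; inactive = inhibition below 50%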;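 note: firefly luciferase from ISG56 promoter only with Renilla not read in this screen; 0% = Sendai virus plus DMSO and 100% = medium plus DMSO without virus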); conditions: HEK293 RL24 IRF3 luciferase reporter, at 10 µM, stronger effect = higher value
[11] = TLR3 IRF3 reporter activation blockers – cell-based, poly I:C stimulus, luciferase, 10K MLSCN set, primary screen (AID 602277;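 active = inhibition of the reporter signal at or above 50%; inactive = inhibition below 50%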); conditions: HEK293-TLR3 RL24 IRF3 luciferase reporter, at 10 µM, stronger effect = higher value
[12] = target: Alpha-2C adrenergic receptor (Homo sapiens) (UniProt P18825); test: compounds altering alpha2C-coupled GIRK flux – cell-based, HEK293 alpha2C/GIRK1/2, thallium flux, primary screen (AID 624;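 active = fluorescence slope after compound addition differing from the mean of all screened samples at 99.7% confidence, in either direction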;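 note: slope of fluorescence ratio to pre-addition baseline per second over 15 to 24 s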); conditions: thallium flux BTC fluorescence, at 10 µM, actives lie on both sides
Alpha-2C adrenergic receptor (Homo sapiens), sequence (P18825 whole entry, looked up): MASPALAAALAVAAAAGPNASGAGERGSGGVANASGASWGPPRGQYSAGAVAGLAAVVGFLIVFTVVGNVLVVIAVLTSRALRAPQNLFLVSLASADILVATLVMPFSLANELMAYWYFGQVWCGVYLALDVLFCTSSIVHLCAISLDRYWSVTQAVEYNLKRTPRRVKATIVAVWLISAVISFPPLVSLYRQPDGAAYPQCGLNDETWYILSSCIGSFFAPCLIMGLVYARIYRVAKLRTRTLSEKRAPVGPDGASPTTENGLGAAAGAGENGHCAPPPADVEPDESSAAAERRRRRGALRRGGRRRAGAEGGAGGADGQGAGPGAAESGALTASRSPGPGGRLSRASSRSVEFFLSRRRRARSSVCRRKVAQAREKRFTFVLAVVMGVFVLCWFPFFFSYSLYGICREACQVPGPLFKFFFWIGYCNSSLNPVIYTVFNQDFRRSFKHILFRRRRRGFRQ

[13] = target: Muscarinic acetylcholine receptor M4 (Homo sapiens) (UniProt P08173); test: M4-linked GIRK flux change, two-sided – cell-based, HEK293 M4/GIRK, thallium flux, BTC-AM, M4 allosteric agonist project, primary screen (AID 625;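 active = fluorescence slope after compound addition differing from the mean of all tested samples at 99.7% confidence, mostly higher but some lower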;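 note: thallium influx through GIRK channels coupled to M4 in HEK293 cells with BTC-AM dye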); conditions: at 10 µM, actives lie on both sides
Muscarinic acetylcholine receptor M4 (Homo sapiens), sequence (P08173 whole entry, looked up): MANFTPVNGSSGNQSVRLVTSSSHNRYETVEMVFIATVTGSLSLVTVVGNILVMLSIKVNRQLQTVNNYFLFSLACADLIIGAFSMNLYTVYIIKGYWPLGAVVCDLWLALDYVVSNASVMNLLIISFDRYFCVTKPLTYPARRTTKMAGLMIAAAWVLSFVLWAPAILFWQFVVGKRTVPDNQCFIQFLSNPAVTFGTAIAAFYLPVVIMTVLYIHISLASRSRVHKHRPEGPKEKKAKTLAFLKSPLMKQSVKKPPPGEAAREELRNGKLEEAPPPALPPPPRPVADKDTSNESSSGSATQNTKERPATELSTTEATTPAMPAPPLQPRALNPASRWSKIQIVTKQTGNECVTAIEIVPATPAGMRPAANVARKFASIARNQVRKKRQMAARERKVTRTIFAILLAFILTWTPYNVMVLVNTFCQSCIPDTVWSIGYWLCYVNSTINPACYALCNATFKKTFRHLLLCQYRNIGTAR

[14] = measured here: cell density z-score
[15] = measured here: nuclear c-Myc green intensity z-score
[16] = measured here: nuclear pErk red intensity z-score, stronger effect = higher value

Clc1ccc2c(c1)C(N1CCNCC1)=Nc1ccccc1O2
cell count [1]: 676 | inhibition [1]: -0.2% (inactive) | inhibition of aggregation [2]: 16.3% (inactive) | nuclei count [2]: 73.5% | inhibition [3]: -61.7% (inactive) | nuclei count [3]: 119% | z-score [4, 14]: -1.22 | z-score [4, 15]: -0.679 | z-score [4, 16]: 1.28 | inhibition [5]: -7.45% (inactive) | fluorescence slope [6]: -0.471 (inactive) | NADPH fluorescence slope [7]: -7.1e-06 (inactive) | outcome [8]: inactive; toxic | inhibition [9]: -13.2% (inactive) and 2.47% (inactive) | inhibition [10]: 1.94% (inactive) | inhibition [11]: 23.6% (inactive)

CCCn1c(=O)[nH]c(=O)c2[nH]cnc21
cell count [1]: 615 | inhibition [1]: -1.8% (inactive) | inhibition [3]: -98.8% (inactive) | nuclei count [3]: 137% | z-score [4, 14]: 2.73 | z-score [4, 15]: -1.33 | z-score [4, 16]: 0.0338 | inhibition [5]: 19% (inactive) | fluorescence slope [6]: -0.494 (inactive) | NADPH fluorescence slope [7]: -7.3e-05 (inactive) | slope [12]: 0.00482 (inactive) | outcome [8]: inactive | inhibition [9]: 4.71% (inactive) and 14.1% (inactive) | inhibition [10]: 18.8% (inactive) | inhibition [11]: 33.6% (inactive)

CNCCCN1c2ccccc2CCc2ccccc21
cell count [1]: 539 | inhibition [1]: -8.9% (inactive) | inhibition [3]: -27% (inactive) | nuclei count [3]: 118% | z-score [4, 14]: -1.38 | z-score [4, 15]: -0.202 | z-score [4, 16]: 2.91 | inhibition [5]: 15.3% (inactive) | fluorescence slope [6]: -0.533 (inactive) | NADPH fluorescence slope [7]: -5.3e-05 (inactive) | slope [12]: 0.00468 (inactive) | outcome [8]: inactive | inhibition [9]: -1.03% (inactive) and 0.865% (inactive) | inhibition [10]: 0.658% (inactive) | inhibition [11]: 24.2% (inactive)

COC(=O)C(NC(C)=O)(Nc1ccccn1)C(F)(F)F (centres undefined)
cell count [1]: 499 | inhibition [1]: -0.5% (inactive) | inhibition of aggregation [2]: 12.2% (inactive) | nuclei count [2]: 111% | inhibition [3]: -61.1% (inactive) | nuclei count [3]: 121% | z-score [4, 14]: 2.44 | z-score [4, 15]: -0.933 | z-score [4, 16]: -0.0238 | inhibition [5]: 41.5% (inactive) | fluorescence slope [6]: -0.44 (inactive) | NADPH fluorescence slope [7]: -0.000125 (inactive) | fluorescence slope [13]: 0.00527 (inactive) | outcome [8]: inactive | inhibition [9]: -7.72% (inactive) | inhibition [10]: 12.5% (inactive) | inhibition [11]: 20.1% (inactive)

COc1ccc2c(c1)n([O-])c1c([n+]2=O)CCC1
cell count [1]: 640 | inhibition [1]: -4.7% (inactive) | inhibition of aggregation [2]: -32.6% (inactive) | nuclei count [2]: 113% | inhibition [3]: -56.2% (inactive) | nuclei count [3]: 108% | z-score [4, 14]: -0.812 | z-score [4, 15]: 2.02 | z-score [4, 16]: -1.59 | inhibition [5]: 3.49% (inactive) | fluorescence slope [6]: -0.367 (inactive) | NADPH fluorescence slope [7]: -3.5e-05 (inactive) | fluorescence slope [13]: 0.00434 (inactive) | outcome [8]: inactive | inhibition [9]: -9.94% (inactive) | inhibition [10]: -10.3% (inactive) | inhibition [11]: 99.2% (active)

CCOC(=O)C1=C(C)NC(C)=C(C(=O)OC)C1c1cccc(Cl)c1Cl (centres undefined)
cell count [1]: 723 | inhibition [1]: -6.4% (inactive) | inhibition [3]: -52.9% (inactive) | nuclei count [3]: 142% | z-score [4, 14]: 0.529 | z-score [4, 15]: -0.8 | z-score [4, 16]: 1.2 | inhibition [5]: 25.1% (inactive) | fluorescence slope [6]: -0.431 (inactive) | NADPH fluorescence slope [7]: -6.6e-05 (inactive) | slope [12]: 0.00394 (inactive) | outcome [8]: inactive | inhibition [9]: 14.9% (inactive) and 24.6% (inactive) | inhibition [10]: 3.98% (inactive) | inhibition [11]: 6.81% (inactive)

Cc1ccc(C2C3CN(C(C)C)CC=C3C(C#N)=C(N)C2(C#N)C#N)cc1 (centres undefined)
cell count [1]: 620 | inhibition [1]: 0.1% (inactive) | nuclei count [2]: 99.1% | inhibition [3]: -85.5% (inactive) | nuclei count [3]: 145% | z-score [4, 14]: 1.72 | z-score [4, 15]: 2.35 | z-score [4, 16]: 0.446 | inhibition [5]: 70.4% (inactive) | fluorescence slope [6]: -0.33 (inactive) | NADPH fluorescence slope [7]: -1.4e-05 (inactive) | slope [12]: -0.00688 (active) | outcome [8]: inactive | inhibition [9]: 8.92% (inactive) | inhibition [10]: 22.9% (inactive) | inhibition [11]: 22.3% (inactive)

O=C(O)c1cc(=O)cc(C(=O)O)[nH]1
cell count [1]: 482 | inhibition [1]: 1.8% (inactive) | inhibition of aggregation [2]: 0.2% (inactive) | nuclei count [2]: 98% | inhibition [3]: -58.7% (inactive) | nuclei count [3]: 188% | fluorescence slope [6]: -0.603 (inactive) | NADPH fluorescence slope [7]: -2e-06 (inactive) | fluorescence slope [13]: 0.00559 (inactive) | inhibition [9]: 3.81% (inactive) | inhibition [10]: 13.7% (inactive) | inhibition [11]: 20.1% (inactive)

COC(=O)C1=C(C)NC(C)=C(C(=O)OC)C1c1ccccc1[N+](=O)[O-]
cell count [1]: 548 | inhibition [1]: -5.5% (inactive) | inhibition [3]: -80.3% (inactive) | nuclei count [3]: 116% | z-score [4, 14]: 1.16 | z-score [4, 15]: 0.789 | z-score [4, 16]: -0.998 | inhibition [5]: 13.3% (inactive) | fluorescence slope [6]: -0.461 (inactive) | NADPH fluorescence slope [7]: -1.4e-05 (inactive) | slope [12]: 0.00935 (inactive) | outcome [8]: inactive | inhibition [9]: -13.6% (inactive) and -16.5% (inactive) | inhibition [10]: 12.4% (inactive) | inhibition [11]: 13.4% (inactive)

CN/C(=C/[N+](=O)[O-])NCCSCc1ccc(CN(C)C)o1
cell count [1]: 593 | inhibition [1]: -4.1% (inactive) | inhibition [3]: -23.6% (inactive) | nuclei count [3]: 105% | z-score [4, 14]: 1.15 | z-score [4, 15]: -0.304 | z-score [4, 16]: -1.85 | inhibition [5]: 16.8% (inactive) | fluorescence slope [6]: -0.46 (inactive) | NADPH fluorescence slope [7]: 1.7e-05 (inactive) | slope [12]: 0.00584 (inactive) | outcome [8]: inactive | inhibition [9]: -22.8% (inactive) | inhibition [10]: 13.1% (inactive) | inhibition [11]: 30.9% (inactive)

Cc1ccc(N(CC2=NCCN2)c2cccc(O)c2)cc1
cell count [1]: 561 and 534 | inhibition [1]: -6.5% (inactive) and 2.1% (inactive) | inhibition of aggregation [2]: -6.5% (inactive) and -10.5% (inactive) | nuclei count [2]: 106% and 78.7% | inhibition [3]: -44.6% (inactive) and -23.4% (inactive) | nuclei count [3]: 136% and 125% | z-score [4, 14]: -1.49 and -0.829 | z-score [4, 15]: 1.38 and 2.5 | z-score [4, 16]: -0.739 and 1.17 | inhibition [5]: 5.79% (inactive) | fluorescence slope [6]: -0.452 (inactive) and -0.478 (inactive) | NADPH fluorescence slope [7]: -5.4e-05 (inactive) and -3.9e-05 (inactive) | outcome [8]: inactive | inhibition [9]: 4.48% (inactive) and 1.6% (inactive) and -7.32% (inactive) | inhibition [10]: 0.917% (inactive) and -3.85% (inactive) | inhibition [11]: 21.2% (inactive) and 12.9% (inactive)

Reference: PubChem BioAssay
